Results as given in PubChem BioAssay AID602156 (GNF / Scripps Winzeler lab, 2011).
Hit rate of the full screen: of about 5,700 compounds, about 280 (4.9%) were called active. The rule behind the calls is not given here. Only a sample is shown.

Experiment: Plasmodium liver-stage growth inhibition, dose response, imaging, Malaria Box, P. yoelii, HepG2-A16-CD81EGFP (AID 602156)
Settings: P. yoelii liver stage in HepG2-A16-CD81EGFP

outcome, inactive:
CC(C)(C)CC(=O)NCCCCNc1ccnc2cc(Cl)ccc12
O=C(Nc1ccc(-c2nc3ccccc3[nH]2)cc1)c1ccc(-c2cccc([N+](=O)[O-])c2)o1
O=C(Nc1ccc(-c2nc3ccccc3[nH]2)cc1)c1cccc(C(=O)Nc2ccc(-c3nc4ccccc4[nH]3)cc2)n1
CCc1ccccc1N(CC(=O)NC1CCCCC1)C(=O)CCC(=O)Nc1ccccn1
Oc1ccc(-c2ccccc2)cc1CNC1CCCCC1
CCOC(=O)c1c(C)[nH]c(C)c1S(=O)(=O)N1CCCC(C(=O)N2CCN(c3cccc(C)c3C)CC2)C1 (stereo not given)
CC1CN(C(=O)C(Cc2c[nH]c3ccccc23)NC(=O)CCl)CCN1C(=O)Nc1ccccc1 (stereo not given)
Cc1ccc(C=Cc2ccc3ccccc3[n+]2C)cc1
COc1ccc(-c2c[n+](CC(=O)c3ccccc3)c3n2CCC3)cc1
COc1ccc(OC)c(-c2ccc(O)c(CNCC(C)c3ccccc3)c2)c1 (stereo not given)
COc1cccc2cc(C(=O)Nc3cccc(C(F)(F)F)c3)c(=O)oc12
Fc1cc(F)c(C2SCCN2C(=S)Nc2cccc(C(F)(F)F)c2)c(F)c1 (stereo not given)
CC(C)(C)CC(C)(C)Nc1c(-c2ccccc2OC(=O)c2cccc(Br)c2)nc2ccccn12
COc1ccccc1C=CC1=NC(=Cc2ccc(SC)cc2)C(=O)O1
O=C(Cn1cc([N+](=O)[O-])nc1[N+](=O)[O-])N1CCN(c2ccc(F)cc2)CC1
CCOc1ccc(C=C2SC(=Nc3ccccc3)NC2=O)cc1OC
CCOC(=O)C1CCN(C(=O)CN2C(=O)c3ccccc3C2c2c[nH]c3ccccc23)CC1 (stereo not given)
N#CC(=Cn1cc(Cc2ccc(Cl)cc2Cl)c2ccccc21)c1nn(CCO)c(N)c1C#N
Cc1nnc2sc(SCc3ccc([N+](=O)[O-])cc3)nn2c1=O
CC1CCN(S(=O)(=O)c2ccc(C(=O)NCc3ccco3)cc2)CC1
CCN1CCCC1CNc1ncnc2c1[nH]c1ccc(C)cc12 (stereo not given)
c1ccc(CCCNc2ccnc3cc4ccccc4cc23)cc1
COCCn1c(SCC(=O)c2ccc(C)cc2C)nnc1-c1ccco1
CCN(CC)CCNc1ncnc2c1[nH]c1ccc(Br)cc12
CC(C)CNC(=O)c1cnc(NCCCN2CCCC2)nc1NCC1CCCCC1
CC[n+]1c(/C=C2\Sc3oc4ccccc4c3N2C)ccc2cc(C)ccc21
c1ccc(Nc2nc(NCC3CCCO3)c3ccccc3n2)cc1 (stereo not given)
COc1ccccc1N1C(=N)SC(=Cc2ccc(OCc3ccccc3F)cc2)C1=O
CC[N+](CC)=c1scc(-c2ccc([N+](=O)[O-])cc2)s1
COc1cc(C(=O)NCCc2cc3ccccc3[nH]2)ccc1OC1CCN(CC(c2ccccc2)c2ccccc2)CC1
O=C(NCCCCCCCCCCNC(=O)Nc1ccc(C2=NCCCN2)cc1)Nc1ccc(C2=NCCCN2)cc1
COc1ccc(-c2csc3nc(COc4cccc(C)c4)nn23)c(O)c1
CCCCN(C)C(=O)CSc1nc(NCc2ccccc2)c2ccccc2n1
Cc1ccc(N=C2SC(=Cc3c(Cl)cccc3Cl)C(=O)N2c2ccc(C)c(C)c2)cc1C
CCCCCCC(=O)Oc1ccccc1-c1nc2ccccn2c1NC(C)(C)CC(C)(C)C
CN(CCCNc1ccnc2cc(Cl)ccc12)C(=O)c1ccc(Cl)c(Cl)c1
Cc1c(Cl)cccc1NC(=O)C1C(C(=O)O)C2C=CC1C21CC1 (stereo not given)
CCCCCN(C(=O)c1ccc(Br)cc1)C(CC)c1nc2ccccc2c(=O)n1-c1ccccc1OC (stereo not given)
CCCCCCN(C(=O)c1ccccc1)C(CC)c1nc2ccccc2c(=O)n1-c1ccccc1OC (stereo not given)
O=c1c2c(nc3cc(-c4ccc(Cl)cc4)[nH]n13)CCCC2
O=c1c2c(nc3cc(-c4ccc(-c5ccccc5)cc4)[nH]n13)CCCC2
Cc1cccc(OCC(=O)Nc2cccc(NC(=O)COc3cccc(C)c3)n2)c1
CCc1ccc(C(C)=NNc2nc(-c3ccccc3)cc(=O)[nH]2)cc1
Cc1cccc(NS(=O)(=O)c2ccc3[nH]c(=O)ccc3c2)c1C
COc1cc(/C=C(\C#N)c2nc3ccccc3[nH]2)ccc1OCc1ccc(C)cc1
Clc1ccc(Nc2nc(Nc3ccc(Cl)cc3)c3ccccc3n2)cc1
CCc1ccc(-n2c(C(CC)N(CCc3ccccc3)C(=O)c3cc(OC)cc(OC)c3)nc3ccccc3c2=O)cc1 (stereo not given)
CCCCCCN(C(=O)COCc1ccccc1)C(C)c1nc2ccccc2c(=O)n1-c1cccc(Cl)c1C (stereo not given)
Cc1ccc2c(c1)c(-c1ccccc1)c(-c1ccccc1)n2CC(O)CN1CCN(Cc2ccccc2)CC1 (stereo not given)
CC1CC(C)CN(c2ccc([N+](=O)[O-])cc2-c2nn[nH]n2)C1 (stereo not given)
COc1ccc(C=NNc2nc3ccc(Cl)cc3[nH]2)cc1OC
COc1ccc(C=C2SC(=N)N(c3ccc4c(c3)OCO4)C2=O)cc1OC
COc1ccc(C(OCC(=O)N2CCN(Cc3ccccc3)CC2)c2ccccc2)cn1 (stereo not given)
O=C(Nc1ccc(C2=NCCN2)c(Cl)c1)c1cccc(C(=O)Nc2ccc(C3=NCCN3)c(Cl)c2)c1
CC1CC(C)CN(S(=O)(=O)c2ccc(C(=O)Nc3ccc(-c4nc5ccccc5o4)cc3)cc2)C1 (stereo not given)
Cc1ccc2cc3c(N)c4cccc(C)c4nc3nc2c1
CCOc1ccc(Nc2[nH]c(=O)sc2C2=c3cc(Br)ccc3=NC2=O)cc1
Cc1ccc(O)c(NC(=O)c2cnn3c(C(F)(F)F)cc(-c4ccc(F)cc4)nc23)c1
O=C(C=Cc1cccnc1)C12CC3CC(CC(C3)C1)C2
O=C1NN(c2ccccc2)C(=O)C1=C1C(=O)N(Cc2cccc3ccccc23)c2ccccc21
Cc1cc2ncn(N=Cc3cccnc3)c2cc1C
CCOC(=O)c1c(C)n(-c2ccccc2)c2ccc(OC(=O)c3ccccc3NC(=O)CC)cc12
CC(C)=CCCC(C)=CCCC(C)NCCN1CCNCC1 (stereo not given)
C=CCNC(=O)c1ccc2c(c1)N=CN(CCOc1ccccc1)C2
Cn1c(SCC2CCCO2)nnc1C1CCN(C/C=C/c2ccccc2)CC1 (stereo not given)
Cc1cc(S(=O)(=O)N2CCN(Cc3ccccc3)CC2)ccc1-n1cnnn1
COc1ccc(S(=O)(=O)ON=C2C=C(C(C)C)C(=O)C=C2C)cc1
COc1ccc(NC(=O)C2c3ccccc3C(=O)N(CC(C)C)C2c2cccs2)cc1OC (stereo not given)
COc1ccc(NC(=O)/C=C/c2ccccc2Cl)cc1
O=C1CC(c2ccccc2)CC2=C1C(c1cc(F)ccc1F)Nc1ccccc1N2 (stereo not given)
CCCCCCCCCC(=O)N1CCN(C(CC)c2nc3ccccc3c(=O)n2C)CC1 (stereo not given)
CC(c1nc2ccccc2c(=O)n1-c1ccc(Br)cc1)N1CCN(S(=O)(=O)c2ccc3ccccc3c2)C(C)C1 (stereo not given)
CCC(NC1CCCCC1)c1nc2ccccc2c(=O)n1C (stereo not given)
CC(c1nc2ccc(Cl)cc2c(=O)n1C)N1CCN(C(=O)C(C)(C)C)CC1 (stereo not given)
CCCCC(CC)C(=O)N1CCN(C(C)c2nc3ccc(Cl)cc3c(=O)n2C)CC1 (stereo not given)
CCCCCCCCC(=O)N1CCN(C(CC)c2nc3ccccc3c(=O)n2C)CC1 (stereo not given)
COc1ccc(/C=C2\N=C(c3ccc(Cl)cc3)N(c3ccccc3)C2=O)cc1OC
O=C(NCCCNC(=O)Nc1cccc(C2=NCCN2)c1)Nc1cccc(C2=NCCN2)c1
CC(C)c1ccc(NC(=O)C=Cc2ccccc2Cl)cc1
COC(=O)c1sccc1S(=O)(=O)N1CCCC(c2[nH]ncc2-c2ccccc2)C1 (stereo not given)
Cc1cccc(Nc2nc3nonc3nc2NN=Cc2cccs2)c1C
O=C(NCCC(c1ccccc1)c1ccccc1)c1cccc([N+](=O)[O-])c1
COC(=O)c1ccc(C=NNc2cc(C)nc3ccc(OC)cc23)cc1
O=S(=O)(/C=C/c1ccccc1)NCCCCNc1ccnc2cc(Cl)ccc12
CCN(CC)Cc1cc(Nc2nc3ccccc3[nH]2)cc(CN(CC)CC)c1O
CC[n+]1c(C=C2Sc3ccccc3N2C)ccc2ccc(C)cc21
O=C(CNCCc1ccccc1)NC(c1ccccc1)c1ccccc1
O=C(c1c2c(nc3ccccc13)CCC2)N1CCc2ccccc21
O=C(O)c1cc([N+](=O)[O-])ccc1Oc1cncc(Cl)c1
CCCN(CCC)CC(O)COc1ccccc1C(=O)Nc1ccccc1 (stereo not given)
CCn1c(SCC(=O)N(c2ccccc2)c2ccccc2)nc2sc3c(c2c1=O)CCN(C)C3
Cc1cccc(CCNc2cc(C)nc3ncnn23)c1
COc1ccccc1N1CCN(C(=O)Nc2ccc3ccccc3c2)CC1
Oc1ccc(-c2cnccn2)cc1CNC1CCN(Cc2ccccc2)CC1
CC1(C)C2CCC1(C)C(NCc1ccccc1O)C2 (stereo not given)
COc1ccc(OC)c(-c2ccc(O)c(CNCc3ccccc3OC)c2)c1
COc1ccc(CNC(=O)C2CNCC2c2ccc(C(F)(F)F)cc2)cc1 (stereo not given)
COc1cccc(CNC(=O)[C@@H]2CNC[C@H]2c2ccc(C(F)(F)F)cc2)c1
CCCCCN1/C(=C\C=C\c2n(CC)c3cc(Cl)c(Cl)cc3[n+]2CCCCC)N(CC)c2cc(Cl)c(Cl)cc21
COc1ccc(-c2cc(C(=O)NCc3cccnc3)no2)cc1OC
